Inconclusive results are not listed. Unmarked numbers belong to inactive results. Activity calls are given as the source filed them. The call rests on the fitted dose curve; in most records, active means well fitted inhibition curve with a large enough effect; inconclusive means small, poorly fitted or top-dose-only effect; inactive means flat fitted curve, though single readings scatter.
System: Zika virus NS2B-NS3 protease (linked construct)
Experiment: Confirmatory screen NINDS AMC qHTS for Zika virus inhibitors (AID 1347152); further: nearly all actives have a fitted effect of over 70% in size;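 on activity change, negative = inhibition: AMC fluorescence gain from cleaved Bz-Nle-KRR-AMC substrate over 15 min; top concentration of the series differs between compounds; 0% = no-inhibitor control and -100% = no-enzyme control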
Details: Purified linked NS2B-NS3, AMC substrate fluorescence; series mostly up to 110 µM; activity change, negative = inhibition: at the top concentration
Text: Assay Submitters (PI): Avindra Nath, Ph.D., National Institute of Neurological Disorders and Stroke (NINDS), Bethesda, MD Radhakrishnan Padmanabhan, Ph.D., Georgetown University (GU), Washington D.C. Zika Virus causes congenital defects, including microcephaly and is associated with Guillain-Barre syndrome, eningoencephalitis and myelitis in infected adult. […] Using a target-based approach, we hope to establish a screening paradigm to uncover novel, cell-active NS2B-NS3 protease (Zika Virus) specific inhibitors from NCATS' collection of small molecules using qHTS. […] Four assay panel was created to identify potential Zika Virus inhibitors. Namely, (1) GU unlinked NS2B-NS3 AMC tagged protease qHTS, (2) GU unlinked NS2B-NS3 Rhodamine tagged protease qHTS, (3) NINDS linked NS2B-NS3 AMC tagged protease qHTS, (4) NINDS linked NS2B-NS3 Rhodamine tagged protease qHTS. Active compounds were re-acquired and re-screened to confirm inhibition. Inhibitors were further screened against various confirmatory and counterscreens in dose response format. Early Translation Branch (ETB) National Center for Advancing Translational Sciences (NCATS), Rockville, MD National Institute of Health (NIH), Bethesda, Maryland
Materials: For the linked assay, Nath lab (NINDS) provided the purified linked NS2B-NS3 protease which is consists of hydrophilic domain of NS2B linked to the NS3 protease domain by a flexible (-[…]-) linker. Control compound aprotinin is obtained from Thermo Scientific (#78432; Waltham, Massachusetts). NS2B-NS3 AMC substrate (Bz-Nle-Lys-Arg-Arg-AMC; Nle-KRR-AMC) purchased from Bachem (#I-1995; Torrance, CA). Ac-VKTGKR-AMC purchased from Genscript or Bachem, Ac-FAAGKR-AMC purchased from Genscript, Ac-GLVKRR-AMC purchased from Genscript, Ac-LKKR-AMC purchased from Genscript. NINDS AMC linked NS2B-NS3 protease qHTS protocol: Briefly, 3 microL of Zika virus linked NS2B-NS3 protease (1 nM for linked final concentration), in assay buffer (10 mM Tris-HCl pH 8.0 with 0.01% Tween 20) was dispensed into a 1,536-well solid-bottom black plate (Greiner Bio One, Monroe, NC). Twenty-three nL of compounds (final concentration range 7.28 nM to 114 microM) or control Aprotinin (final concentration range 3.47 nM to 114 microM) were transferred via Wako Pin-tool (Wako Automation, Richmond, VA). Samples were incubated (room temperature, protected from light) for 15 minutes followed by a 1 microL AMC substrate addition of (final concentration of 10 microM; Km = 18.3 µM). Plates were then read immediately on a ViewLux High-throughput CCD imager (PerkinElmer, Waltham, MA) equipped with standard UV fluorescence optics (340(30) nm excitation, 450(20) nm emission) then incubated (room temperature, protected from light) for 15 minutes (~20% conversion). The change in fluorescence intensity over the 15-minute reaction period was normalized against no-inhibitor and no-enzyme controls and the resulting percent inhibition data were fitted to a 4-parameter Hill equation. Aprotinin was used as the intraplate control.
Potency means the concentration at half of the fitted maximal effect.

Row | Structure (SMILES) | activity change, negative = inhibition | Potency
1 | O=C(OCC#CCSc1nnc(-c2ccc(Cl)cc2)o1)c1ccc(F)cc1 | -3.38% | –
2 | COc1ccccc1-c1ccnc(N[C@H]2CO[C@H]3[C@@H]2OC[C@@H]3NS(=O)(=O)c2ccc3ccccc3c2)n1 | 4.04% | –
3 | CN(Cc1ccc(C(=O)O)cc1)c1ccc(OCc2c(-c3c(Cl)cccc3Cl)noc2C2CC2)nc1C(F)(F)F | – | 13.9 µM (active)
4 | CCN(CC)c1ccc(/C=N/NC(=O)c2ccc(O)cc2)cc1 | -15.1% [at 56.6 µM] | –
5 | Cc1cc(C)cc(C(=O)N(C)[C@H](Cc2ccc(-c3ccccc3)cc2)C(=O)N[C@@H](Cc2c[nH]c3ccccc23)C(=O)O)c1 | – | 9.61 µM (active)
6 | C[S+](=O)([O-])c1ccc(OCC2CN(Cc3ccccc3)C(=O)c3c(ccnc3-c3ccc(OCC(=O)O)cc3)O2)cc1 (stereo not given) | -4.98% | –
7 | O=C(Nc1ccc(Oc2ccccc2)cc1)O[C@@H]1CO[C@H]2[C@@H]1OC[C@@H]2NS(=O)(=O)c1ccc(Cl)cc1 | 23% | –
8 | O=C(O)Cn1ccc2cc(OCc3cccc(-c4cccc(C(F)(F)F)c4)c3)cnc21 | – | 56.9 µM (active)
9 | O=C(Nc1cccc2ccccc12)O[C@@H]1CO[C@H]2[C@@H]1OC[C@@H]2NS(=O)(=O)c1ccc2ccccc2c1 | -4.2% | –
10 | O=C(Nc1ccc(Oc2ccccc2)cc1)O[C@@H]1CO[C@H]2[C@@H]1OC[C@@H]2n1nnnc1-c1ccc(-c2ccccc2)cc1 | -8.2% | –
11 | CC(=O)Oc1cc2c(c(C)c1OC(C)=O)CC=C1[C@@]2(C)CC[C@@]2(C)[C@H]3C[C@](C)(C(=O)O)CC[C@]3(C)CC[C@]12C | – | 19.2 µM (active)
12 | CN(CC(=O)N(Cc1ccc(C2CCCCC2)cc1)c1ccc(C(=O)O)cc1)S(=O)(=O)c1c(F)c(F)c(F)c(F)c1F | – | 19.7 µM (active)
13 | COC(=O)[C@H](Cc1ccc(OC)cc1)NC(=O)[C@H]1CN(S(=O)(=O)c2ccccc2)CCN1S(=O)(=O)c1ccccc1 | -0.426% | –
14 | O=C(O)c1cccc(-c2ccc(OC(F)(F)F)cc2)c1 | -10.1% [at 169 µM] | –
15 | O=C(O)c1ccc(-c2cc(C(F)(F)F)ccc2Cl)cc1 | -13.6% [at 169 µM] | –
16 | O=C(O)c1ccc(-c2ccc(C(F)(F)F)cc2)cc1 | -9.4% [at 169 µM] | –
17 | O=C(O)c1cccc(-c2cccc(C(F)(F)F)c2)c1 | -14.4% [at 169 µM] | –
18 | Nc1cc(N)c(N=Nc2ccc(S(=O)(=O)Nc3nccs3)cc2)cc1N=Nc1ccc(S(=O)(=O)Nc2nccs2)cc1 | – | 12.6 µM (active)
19 | CS(=O)(=O)c1ccc(-c2cn3ccccc3n2)cc1 | – | 21.5 µM (active)
20 | O=C(O)COc1ccc(-c2nccc3c2C(=O)N(Cc2ccccc2)CC(COc2cccc(C(F)(F)F)c2)O3)cc1 (stereo not given) | – | 55.5 µM (active)

Row | Structure (SMILES) | activity change, negative = inhibition | Potency
21 | CN(Cc1cnc2nc(N)nc(N)c2n1)c1ccc(C(=O)NC(CCC(=O)O)C(=O)O)cc1 (stereo not given) | -16.1% [at 56.6 µM] | –
22 | CC(C)(C)c1ccc(NC(=O)O[C@@H]2CO[C@H]3[C@@H]2OC[C@@H]3Nc2nccc(-c3ccc(-c4ccccc4)cc3)n2)cc1 | -4.44% | –
23 | O=S(=O)(N[C@H]1CO[C@H]2[C@@H]1OC[C@@H]2n1nnnc1-c1ccc2c(c1)OCO2)c1ccc2ccccc2c1 | -18% | –
24 | O=C(O)c1ccc(-c2cccc(C(F)(F)F)c2)cc1 | -4.9% [at 169 µM] | –
25 | Cc1cccc(C)c1NS(=O)(=O)c1ccc(NS(=O)(=O)c2ccc3c(c2)OCCO3)cc1 | 1.9% | –
26 | O=C(O)c1c(Sc2ccccc2)c2cc(Cl)ccc2n1Cc1ccc(Cl)cc1 | – | 6.81 µM (active)
27 | N#Cc1ccc(OCC2CN(Cc3c[nH]c4ccccc34)C(=O)c3c(ccnc3-c3ccc(OCC(=O)O)cc3)O2)cc1 (stereo not given) | -15.1% | –
28 | CC1CCN(C(c2ccc(F)cc2)c2ccc(C(C)C(=O)O)cc2-c2ccc(C(F)(F)F)cc2)CC1 (stereo not given) | – | 13.9 µM (active)
29 | CS(=O)(=O)c1ccc(Nc2ccc3c(c2)OCO3)c([N+](=O)[O-])c1 | 2.33% | –
30 | O=C(Nc1cccc2ccccc12)O[C@@H]1CO[C@H]2[C@@H]1OC[C@@H]2NS(=O)(=O)c1cccc2cccnc12 | -3.77% | –
31 | COc1ccc(-c2nc(C(=O)N3CCN(C)CC3)sc2-c2ccc(OC)cc2)cc1 | – | 24.1 µM (active)
32 | Clc1ccc(-c2nn3c(COc4cc(Cl)c(OCc5nnc6sc(-c7ccc(Cl)cc7)nn56)cc4Cl)nnc3s2)cc1 | – | 20 µM (active)
33 | CC1(COc2ccc(C[C@H]3SC(=O)NC3=O)cc2)CCCCC1 | – | 19.2 µM (active)
34 | CCCCc1nn(-c2ccccc2C(F)(F)F)c(=O)n1Cc1ccc(-c2ccccc2S(=O)(=O)NC(=O)c2sccc2C)cc1 | – | 24.1 µM (active)
35 | Clc1nc2n[nH]nc2nc1Cl | – | 22.4 µM (active)
36 | Cc1ncccc1OCC1CN(Cc2cccc(C(F)(F)F)c2)C(=O)c2c(ccnc2-c2ccc(OCC(=O)O)cc2)O1 (stereo not given) | 1.42% | –
37 | Clc1ccc(-c2nn3c(COc4cccc(OCc5nnc6sc(-c7ccc(Cl)cc7)nn56)c4)nnc3s2)cc1 | – | 50.1 µM (active)
38 | Clc1cc(OCc2nnc3sc(Cc4ccccc4)nn23)c(Cl)cc1OCc1nnc2sc(Cc3ccccc3)nn12 | – | 12.6 µM (active)
39 | O=C(O)COc1ccc(-c2nccc3c2C(=O)N(Cc2cccc(C(F)(F)F)c2)CC(COc2cccnc2)O3)cc1 (stereo not given) | -12.6% | –
40 | O=C(O)COc1ccc(-c2nccc3c2C(=O)N(Cc2cccc(C(F)(F)F)c2)CC(COc2ccc(OC(F)(F)F)cc2)O3)cc1 (stereo not given) | – | 22.1 µM (active)
